“And” between values parts separate entries of the source, which are not always exact repeats. Equal values may be shown once. The campaign covered roughly 5,500 compounds. About 2,000 (36%) were called active. Another 18% or so got no clear call; they are omitted. No stated cut-off is given here; in the data, active means normalized growth mostly below about 0.91 (no sharp cut-off); inconclusive means no clear call, values can overlap the other calls; inactive means mostly above about 0.92. The list shows a part of the results.
Assay: chemical genetic growth profiling, strain panel (AID 1159580);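 further: tested at 20 µM; growth read once vehicle control cultures reached saturation at 30 °C; 1 = growth at the plate median or of vehicle wells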
Conditions: S. cerevisiae deletion strains, growth OD

Measured: normalized growth

Nc1ccc(C(=O)Oc2ccccc2)c(O)c1
inactive: locus YAL021C, strain ccr4, stronger effect = lower value 0.967 | locus YAL026C, strain drs2, stronger effect = lower value 0.915 | locus YAL030W, strain snc1, stronger effect = lower value 0.935 | locus YBL061C, strain skt5, stronger effect = lower value 0.932 | locus YBR009C, strain hhf1, stronger effect = lower value 0.934 | locus YBR021W, strain FUR4, stronger effect = lower value 0.981 | locus YBR023C, strain chs3, stronger effect = lower value 0.925 | locus YBR171W, strain sec66, stronger effect = lower value 0.937 | locus YBR229C, strain ROT2, stronger effect = lower value 0.948 | locus YBR231C, strain swc5, stronger effect = lower value 0.954 | locus YBR279W, strain paf1, stronger effect = lower value 0.957 | locus YCL011C, strain gbp2, stronger effect = lower value 0.929 | locus YCL016C, strain dcc1, stronger effect = lower value 0.942 | locus YCL061C, strain MRC1, stronger effect = lower value 0.951 | locus YCL069W, strain vba3, stronger effect = lower value 0.95 | locus YDL005C, strain med2, stronger effect = lower value 0.971 | locus YDL035C, strain GPR1, stronger effect = lower value 0.867 | locus YDL040C, strain nat1, stronger effect = lower value 0.938 | locus YDL101C, strain DUN1, stronger effect = lower value 0.906 | locus YDL185W, strain tfp1, stronger effect = lower value 0.966 | locus YDR001C, strain nth1, stronger effect = lower value 0.936 | locus YDR069C, strain doa4, stronger effect = lower value 0.948 | locus YDR150W, strain NUM1, stronger effect = lower value 0.957 | locus YDR195W, strain ref2 1.04 | locus YDR297W, strain sur2, stronger effect = lower value 0.932 | locus YDR334W, strain swr1, stronger effect = lower value 0.944 | locus YDR335W, strain msn5, stronger effect = lower value 0.941 | locus YDR392W, strain spt3, stronger effect = lower value 0.81 | locus YEL003W, strain gim4, stronger effect = lower value 0.933 | locus YEL037C, strain rad23, stronger effect = lower value 0.946 | locus YEL061C, strain CIN8 (second series), stronger effect = lower value 0.916 | locus YEL061C, strain CIN8, stronger effect = lower value 0.938 | locus YER015W, strain faa2, stronger effect = lower value 0.944 | locus YER016W, strain bim1, stronger effect = lower value 0.941 | locus YER111C, strain swi4, stronger effect = lower value 0.938 | locus YER155C, strain BEM2, stronger effect = lower value 0.947 | locus YFR010W, strain ubp6, stronger effect = lower value 0.95 | locus YGL167C, strain pmr1, stronger effect = lower value 0.942 | locus YGL227W, strain vid30, stronger effect = lower value 0.927 | locus YGL253W, strain hxk2, stronger effect = lower value 0.967 | locus YHR013C, strain ard1, stronger effect = lower value 0.907 | locus YHR027C, strain rpn1, stronger effect = lower value 0.945 | locus YHR079C, strain IRE1, stronger effect = lower value 0.929 | locus YHR094C, strain hxt1, stronger effect = lower value 0.926 | locus YHR142W, strain chs7, stronger effect = lower value 0.894 | locus YIL073C, strain SPO22, stronger effect = lower value 0.764 | locus YJL092W, strain hpr5, stronger effect = lower value 0.943 | locus YJL095W, strain BCK1 (second series), stronger effect = lower value 0.936 | locus YJL115W, strain asf1, stronger effect = lower value 0.936 | locus YJL129C, strain trk1, stronger effect = lower value 0.892 | locus YJL134W, strain LCB3, stronger effect = lower value 0.955 | locus YJL154C, strain vps35, stronger effect = lower value 0.941 | locus YJL164C, strain tpk1, stronger effect = lower value 0.919 | locus YJL166W, strain qcr8, stronger effect = lower value 0.935 | locus YJL187C, strain SWE1 (second series), stronger effect = lower value 0.876 | locus YJL187C, strain SWE1, stronger effect = lower value 0.944
0.9 (active) and 0.937 (inactive): locus YHR030C, strain SLT2, stronger effect = lower value
active: locus YCL029C, strain bik1, stronger effect = lower value 0.883 | locus YCR088W, strain abp1, stronger effect = lower value 0.921 | locus YDL074C, strain BRE1, stronger effect = lower value 0.67 | locus YDL134C, strain PPH21, stronger effect = lower value 0.837 | locus YDL192W, strain arf1, stronger effect = lower value 0.807 | locus YDR101C, strain arx1, stronger effect = lower value 0.864 | locus YDR137W, strain rgp1, stronger effect = lower value 0.545 | locus YDR159W, strain sac3, stronger effect = lower value 0.862 | locus YDR162C, strain NBP2, stronger effect = lower value 0.567 | locus YDR318W, strain mcm21, stronger effect = lower value 0.765 | locus YDR388W, stronger effect = lower value 0.884 | locus YDR502C, strain sam2, stronger effect = lower value 0.767 | locus YER110C, stronger effect = lower value 0.86 | locus YER155C, strain BEM2 (second series), stronger effect = lower value 0.533 | locus YER167W, strain BCK2, stronger effect = lower value 0.759 | locus YGL078C, strain dbp3, stronger effect = lower value 0.893 | locus YGL086W, strain mad1, stronger effect = lower value 0.801 | locus YGL173C, strain kem1, stronger effect = lower value 0.899 | locus YGL240W, strain doc1, stronger effect = lower value 0.864 | locus YGL248W, strain PDE1, stronger effect = lower value 0.864 | locus YGR135W, strain pre9, stronger effect = lower value 0.676 | locus YGR252W, strain gcn5, stronger effect = lower value 0.589 | locus YHR079C, strain IRE1 (second series), stronger effect = lower value 0.864 | locus YHR129C, strain ARP1, stronger effect = lower value 0.88 | locus YHR200W, strain rpn10, stronger effect = lower value 0.913 | locus YIL066C, strain RNR3, stronger effect = lower value 0.741 | locus YIL125W, strain kgd1, stronger effect = lower value 0.922 | locus YIR030C, strain dcg1, stronger effect = lower value 0.867 | locus YJL168C, strain set2, stronger effect = lower value 0.921
0.651 (active) and 0.94 (inactive): locus YJL095W, strain BCK1, stronger effect = lower value
